# Bioassay records as filed in PubChem BioAssay.
# In the library only some 2.9% were active in any assay of this set; here they are far more common.
# Nrf2 activator: activates Nrf2 signaling. Potency, µM (doses to about 46.1 µM), inactives show top-dose activation, actives largely listed as activators. 410,000 tested, 0.31% active. AREc32 ARE-luciferase reporter (MCF7-derived line), luminescence, 24 h; further: % of control where 0% means no effect; nearly all actives have a fitted effect of over 65% in size
#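 ARE activation measured as luciferase luminescence (Steady-Glo, 30 min RT) in AREc32_Fluc cells after 24 hr compound exposure at 37 deg C, 5% CO2; cells seeded overnight at 1000/well in OPTI-MEM, 5% FBS.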
# ATXN2 expr inh: inhibitors of ATXN2 expression; HEK-293 ATXN2-luciferase reporter, luminescence, 24 h; Potency, µM (highest dose often 57 µM), for inactives: at the highest dose activity change, negative = inhibition, hits mostly inhibitors; 360,000 tested, 0.72% active; further: on the % scale 0 is the no-effect control and ±100 the full control effect; nearly all actives have a fitted effect of over 55% in size
#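 ATXN2-luciferase reporter cells (luciferase flanked by upstream and downstream ATXN2 gene portions) were treated 24 h at 37 °C with compounds at up to 57 uM. SteadyGlo luminescence gave expression; GF-AFC fluorescence gave viability.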
# A549 tox: kills or reduces viability of A549 cells in Nrf2 counter-screen; A549 ARE-Fluc cells, CellTiter-Fluor viability, 18-24 h; Potency, µM (series often up to 46 µM), inactives show at the top dose activity change, negative = cytotoxicity, usual class: inhibitors; 390,000 tested, 0.16% active; AID 504648; further: on the % scale 0 is the no-effect control and ±100 the full control effect
#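 Cytotoxicity counterscreen: CellTiter-Fluor fluorescence was measured in A549 ARE_Fluc cells after 18-24 h of compound exposure in a concentration series. The subsequent BugLite luminescent read reports ARE-luciferase activity.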
# Nrf2 block: Nrf2 pathway inhibition; A549 ARE-Fluc reporter, luciferase luminescence, 18-24 h; Potency, µM (highest dose often 46 µM), without a hit: top-dose activity change, negative = inhibition, usual class: inhibitors; 360,000 tested, 2.1% active; AID 504444; further: on the % scale 0 is the no-effect control and ±100 the full control effect; nearly all actives have a fitted effect of over 60% in size
#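 In this cell-based qHTS, ARE-driven firefly luciferase in A549 cells reports Nrf2 activity; the luminescent signal after BugLite lysis is the measured value, with a prior CellTiter-Fluor read for cell health.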
# S2 tox: reduces viability in counter-screen for ATXN expression inhibitors. S2 cells (HEK-293 line with an ATXN2-luciferase reporter) viability, CellTiter-Fluor protease fluorescence, 24 h. Potency, µM (titrated, usually from 56.7 µM), usual class: cytotoxic. 400,000 tested, 0.49% active. AID 651635; further: nearly all actives have a fitted effect of over 40% in size
# An asterisk follows results filed as active; i = inactive; ? = inconclusive; · = not tested or not shown; ! = not active in a repeat; [ ] = another dose, or the depositor's remark. The call rests on the fitted dose curve; in most records, active means well fitted curve in the direction sought with a large enough effect; inconclusive means small, poorly fitted or top-dose-only effect, or another doubt; inactive means no such curve, though single readings can be large; an effect the other way counts as inactive or inconclusive. Potency means the concentration at half of the fitted maximal effect.
SMILES,Nrf2 activator,ATXN2 expr inh,A549 tox,Nrf2 block,S2 tox
COc1ccc(C(=O)Cn2nnc(-c3ccccc3NC(=O)c3ccco3)n2)cc1,1%,2%,?,18µM*,i
CC(=O)Nc1ccc(S(=O)(=O)Nc2ccc(Cc3ccncc3)cc2)cc1,0%,-22%,1%,?,i
O=C(N/N=C/c1ccco1)c1cc(-c2ccccc2)nc2ccccc12,16%,5%,0%,7%,i
Cc1ccc(-c2nc3ccccc3[nH]2)cc1NC(=S)NC(=O)c1ccccc1Br,2%,?,?,18µM*,?
CCOC(=O)c1cnc(SCC(=O)Nc2ccc(NC(C)=O)c(OC)c2)nc1N,0%,0%,0%,?,i
O=C(COc1cccc(Cl)c1)N/N=C\c1cc2ccccc2nc1Cl,0%,-25%,0%,5%,?
OC1(c2cccnc2)CCN(Cc2ccc3c(c2)CN(Cc2cccc(F)c2F)CCO3)CC1,·,·,·,·,i
C=CCc1ccccc1OCC(O)CN1CCN(CCN2C(=O)c3cccc4cccc(c34)C2=O)CC1 (stereo unspecified),-2%,28µM*,-10%,1%,?
C=CCNC(=S)N/N=C(\C)c1ccccn1,?,-91%,?,0.58µM*,·
Cc1nc2ccccc2n1Cc1ccc(Cl)cc1,4%,-16%,9%,18µM*,i
O=S(=O)(c1ccc(NC(=S)N2CCN(c3ccccc3F)CC2)cc1)N1CCOCC1,-1%,-31%,-3%,13µM*,i
COc1ccc(CC(N)c2csc(NC(=O)c3cc(C(C)(C)C)oc3C)n2)cc1 (stereo unspecified),-4%,?,·,·,28µM*
COc1cc2oc3ccccc3c(=O)c2cc1OC,10µM*,6%,-1%,7%,i
CCOc1ccc(N(C)S(=O)(=O)c2cc(-c3cc(C)no3)ccc2C)cc1,0%,?,-12%,18µM*,?
NC(=O)C1CCN(c2ccc(S(=O)(=O)N3CCC(Cc4ccccc4)CC3)cn2)CC1,-1%,-24%,-18%,1.6µM*,i
CC(C)(C)c1ccc(/C=C(\c2nc3ccccc3[nH]2)S(=O)(=O)c2ccccc2)cc1,?,16µM*,?,?,20µM*
CCN1C(=O)/C(=C\C=C2/C=CC=CN2CC)SC1=S,0%,13%,15µM*,?,·
Cc1ccc(C(=O)CSC2=C(C#N)C(c3ccco3)C3=C(CC(C)(C)CC3=O)N2)cc1 (stereo unspecified),6%,-24%,?,16µM*,i
CC1Sc2ccc(S(=O)(=O)N3CCC(C(=O)Nc4ccc(Cl)cc4)CC3)cc2NC1=O (stereo unspecified),7%,·,1%,-3%,?
COc1cccc(C2C(C#N)=C(NC(=O)CCc3ccccc3)Oc3ccc4ccccc4c32)c1 (stereo unspecified),·,·,-3%,10%,·
O=C(NCCCN1CCN(c2ccc(F)cc2)CC1)c1cc2c(s1)-c1ccccc1OC2,0%,28µM*,-21%,?,?
O=C(Nc1ccc(OCc2ccccc2Cl)cc1)c1cccnc1,-2%,·,0%,9.2µM*,i
O=C(NCc1ccc2c(c1)OCO2)C(=O)NCC1OCCN1S(=O)(=O)c1ccc(Br)cc1 (stereo unspecified),1%,-27%,-1%,?,i
COc1ccccc1C(c1c(N)n(C)c(=O)n(C)c1=O)C(C)[N+](=O)[O-] (stereo unspecified),?,16%,-9%,?,i
O=C(CCl)Nc1cc2[nH]c(=O)[nH]c2cc1Br,?,?,23µM*,21µM*,?
SMILES,Nrf2 activator,ATXN2 expr inh,A549 tox,Nrf2 block,S2 tox
OCCn1cc(-c2ccc3c(c2)CCC3=NO)c(-c2ccncc2)n1,·,1%,·,·,·
COc1ccccc1NS(=O)(=O)c1ccc2oc(SCc3ccc(F)cc3)nc2c1,3%,-8%,-17%,23µM*,?
CN=c1scc(-c2ccccc2F)n1/N=C/c1ccc(O)c(O)c1O,17%,34%,?,12µM*,i
C(C#CCCCCCCCCC[n+]1ccccc1)#CCCCCCCCCC[n+]1ccccc1,-2%,7.1µM*!,?,12µM*,13µM*
O=C(COC(=O)/C=C/c1ccco1)Nc1ccccc1,?,-28%[11.3 µM],1%,8%,i
CCOc1ccc(C)cc1-n1nc2ccccc2n1,-1%,?,0%,-6%,i
COc1ccc(O)c(/C=N/NC(=O)c2ccc(OCc3cccc(Br)c3)cc2)c1,0%,3.2µM*,20%,-28%,?
COCC(=O)Nc1cc(C(=O)N2CCN(C3CCCC3)C(=O)C2)c2c(c1)nc(-c1ccncc1)n2C,·,·,·,·,i
COc1ccc2c(c1)c(CC(=O)OC/C=C(\C)CC/C=C(\C)CCC=C(C)C)c(C)n2C(=O)c1ccc(Cl)cc1,·,?,·,·,i
Cc1ccc(N(C)C(=O)N2CCN(S(=O)(=O)c3ccc4ccccc4c3)CC2)cc1,-1%,-9%,-17%,18µM*,i
CC1C/C(=C/c2ccccn2)C(=O)/C(=C/c2ccccn2)C1 (stereo unspecified),-1%,?,?,16µM*,·
OC1CC2CCC(C1)N2CCCN1c2ccccc2Sc2ccc(Cl)cc21 (stereo unspecified),-1%,11µM*,-11%,1%,16µM*
CCOC(=O)c1cccc(NC(=O)Cn2c(=O)c3cccn3c3ccccc32)c1,7%,·,0%,12µM*,·
Cc1ccc(S(=O)(=O)CC(=O)N2CCN(c3ccc([N+](=O)[O-])cc3)CC2)cc1,0%,-30%,-16%,?,i
COc1ccc(-c2noc(C3CCCN(C(=O)CCc4ccccc4)C3)n2)cc1 (stereo unspecified),0%,0%,-7%,?,?
COc1ccc(NC(=O)/C(Cl)=C(/Cl)S(=O)Cc2ccc(Cl)cc2)cn1 (stereo unspecified),-3%[9.22 µM],2.5µM*,21µM*,?,2.8µM*
Cc1ccc(S(=O)(=O)N2CCCCC2)cc1NC(=O)Cn1ccsc1=N,3%,-16%,-3%,10%,i
Cc1nc(-c2coc3cc(OCC(=O)O)ccc3c2=O)cs1,-3%,?,-9%,?,i
O=S(=O)(c1ccc2c(c1)OCCO2)N1CCN(S(=O)(=O)c2ccc3nc(Cl)c(Cl)nc3c2)CC1,·,·,-5%,-16%,·
Cc1ccc(-c2c(CN3CCN(c4cccc(C)c4)C(C)C3)csc2C)cc1 (stereo unspecified),1%,·,-1%,1%,·
CCCCC(=O)O[C@]1(C(=O)CO)[C@@H](C)C[C@H]2[C@@H]3CCC4=CC(=O)C=C[C@]4(C)[C@@]3(F)[C@@H](O)C[C@@]21C,·,3%,·,·,i
O=[S+]([O-])(c1ccc2c(c1)OCCO2)N1CCN([S+](=O)([O-])c2ccc(F)cc2Br)CC1,·,·,4%,-11%,·
COc1cccc(NC(=O)Cn2c(=O)n(Cc3ccc(C(=O)NCc4ccc(C)cc4)cc3)c(=O)c3ccccc32)c1,0%,7%,0%,-5%,i
COc1ccc(C(=O)Nc2ccc(-c3cc4ccccc4oc3=O)c(C)c2)cc1OC,0%,-17%,-9%,13µM*,i
